Source: PubChem BioAssay (NCI)
About 79,000 compounds went through this panel and 15% of them were active in at least one assay; those are over-represented in the sample as a whole. The source made the active and inactive calls. Rule as the data show it: active = growth inhibition above about 70%; inactive = the rest.

Assays:
[1] = NCI Yeast Anticancer Drug Screen. Data for the rad50 strain (AID 155);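 also: 0% = growth of vehicle-only cultures of the same strain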; settings: S. cerevisiae rad50 strain growth inhibition, stronger effect = higher value
How it was run: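 DNA repair mutant yeast, compound exposure, growth read-out; inhibition is taken relative to vehicle.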

[2] = NCI Yeast Anticancer Drug Screen. Data for the mec2-1 strain (AID 157); settings: S. cerevisiae mec2-1 strain, stronger effect = higher value
How it was run: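 Growth inhibition is read against vehicle-treated controls after compound exposure of the mec2-1 yeast strain, which is defective in DNA damage repair or cell cycle control.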

[3] = NCI Yeast Anticancer Drug Screen. Data for the sgs1 mgt1 strain (AID 161);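 also: 0% = growth of cultures given vehicle only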; settings: S. cerevisiae sgs1 mgt1 strain, stronger effect = higher value
How it was run: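 Yeast cells carrying a defined DNA-repair defect were exposed to test compounds. Growth inhibition was measured relative to vehicle-treated controls.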

[4] = NCI Yeast Anticancer Drug Screen. Data for the cln2 rad14 strain (AID 165);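 also: 0% = growth equal to vehicle treated cultures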; settings: S. cerevisiae cln2 rad14 strain, stronger effect = higher value
How it was run: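 Growth inhibition, relative to vehicle-treated controls, is the read-out. The test organism is a yeast strain with defined genetic alterations, cln2 rad14.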

[5] = NCI Yeast Anticancer Drug Screen. Data for the bub3 strain (AID 167); settings: S. cerevisiae bub3 mutant strain, stronger effect = higher value
How it was run: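 In this screen, a yeast mutant lacking normal mitotic checkpoint function is challenged with compound. Relative growth versus vehicle gives the inhibition value.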

[6] = NCI Yeast Anticancer Drug Screen. Data for the mlh1 rad18 strain (AID 175); settings: S. cerevisiae mlh1 rad18 strain growth inhibition, stronger effect = higher value
How it was run: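 Cells of a genetically altered yeast strain, deficient in DNA damage repair, were treated with compound. Their growth was then compared with that of vehicle-treated cultures to give inhibition.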

[7] = at 5.0 µM (retest, dose inferred, filed as 0.5)
[8] = at 50.0 µM (retest, dose inferred, filed as 5.0)

Measured: growth inhibition

FC(F)(F)c1ccc(NC(=S)SCc2ccc3c(c2)OCO3)cc1
active: [1]; at 50.0 µM 74.5% | [2]; at 50.0 µM 95% | [3]; at 50.0 µM 93.3% | [4]; at 50.0 µM 86.3% | [5]; at 50.0 µM 87% | [6]; at 50.0 µM 93.2%
inactive: [1]; [7] -5% | [1]; [8] 0% | [2]; [7] -5% | [2]; [8] -1% | [3]; [7] -3% | [3]; [8] 25% | [4]; [7] -11% | [4]; [8] -15% | [5]; [7] -8% | [5]; [8] -6% | [6]; [7] -8% | [6]; [8] 24%

C=C1C(=O)O[C@@H]2CC(CO)=C([C@@H](C)CCCO)[C@@H](OC(=O)/C(C)=C\C)[C@H]12
inactive: [1]; [7] 3% | [1]; [8] 10% | [2]; [7] 5% | [2]; [8] 33% | [3]; [7] 4% | [3]; [8] 25% | [4]; [7] 1% | [4]; [8] 6% | [5]; [7] 9% | [5]; [8] 65% | [6]; [7] -2% | [6]; [8] 29% | [6]; at 50.0 µM -33.3%
active: [1]; at 50.0 µM 92.2% | [2]; at 50.0 µM 94.3% | [3]; at 50.0 µM 93.8% | [4]; at 50.0 µM 92.2% | [5]; at 50.0 µM 92.8%

C=C1C(=O)OC2C1CCC(=C)C1CC(O)C(=C)C12 (configuration not stated)
inactive: [1]; [7] 3% | [1]; [8] 44% | [2]; [7] 11% | [2]; [8] 64% | [3]; [7] 0% | [4]; [7] 10% | [4]; [8] 39% | [5]; [7] 2% | [5]; [8] 65% | [6]; [7] 8% | [6]; at 50.0 µM 31.4%
active: [1]; at 50.0 µM 92.2% | [2]; at 50.0 µM 94.2% | [3]; [8] 70% | [3]; at 50.0 µM 93.6% | [4]; at 50.0 µM 92.4% | [5]; at 50.0 µM 92.5% | [6]; [8] 70%

N#CCc1ccccc1-c1cccc2ccccc12
inactive: [1]; [7] 0% | [1]; [8] 36% | [1]; at 50.0 µM 35.6% | [2]; [7] 0% | [2]; [8] 44% | [2]; at 50.0 µM 29.4% | [3]; [7] -2% | [3]; [8] 17% | [3]; at 50.0 µM 54.8% | [4]; [7] 3% | [4]; [8] 24% | [4]; at 50.0 µM 41.2% | [5]; [7] 3% | [5]; [8] 34% | [5]; at 50.0 µM 40% | [6]; [7] 1% | [6]; [8] 41%
active: [6]; at 50.0 µM 71.5%

O=C(COc1ccccc1)Oc1c(Cl)c(Cl)c(Cl)c(Cl)c1Cl
inactive: [1]; [7] 23% | [2]; [7] 28% | [3]; [7] 34% | [4]; [7] 10% | [5]; [7] 11% | [6]; [7] 23%
active: [1]; [8] 94% | [1]; at 50.0 µM 94% | [2]; [8] 97% | [2]; at 50.0 µM 98% | [3]; [8] 98% | [3]; at 50.0 µM 96% | [4]; [8] 97% | [4]; at 50.0 µM 96% | [5]; [8] 96% | [5]; at 50.0 µM 98.3% | [6]; [8] 97% | [6]; at 50.0 µM 97.5%

CC(C)C1=CC23CCC4C(C)(C(=O)O)CCCC4(C)C2CC1CC3C#N (configuration not stated)
active: [1]; at 50.0 µM 98% | [2]; at 50.0 µM 98.5% | [3]; at 50.0 µM 98.5% | [4]; at 50.0 µM 97.1% | [5]; at 50.0 µM 98.5% | [6]; at 50.0 µM 98.2%
inactive: [1]; [7] 19% | [1]; [8] 56% | [2]; [7] 18% | [2]; [8] 34% | [3]; [7] 12% | [3]; [8] 42% | [4]; [7] 3% | [4]; [8] 57% | [5]; [7] -1% | [5]; [8] 49% | [6]; [7] 13% | [6]; [8] 39%

Cc1ccc(C(=O)OCCN2CCN(c3ccccc3)CC2)c([N+](=O)[O-])c1OCc1ccccc1
active: [1]; at 50.0 µM 87% | [3]; [8] 82% | [3]; at 50.0 µM 89.3% | [4]; at 50.0 µM 74% | [5]; [8] 70% | [5]; at 50.0 µM 72.7% | [6]; [8] 78% | [6]; at 50.0 µM 90.6%
inactive: [1]; [7] 30% | [1]; [8] 66% | [2]; [7] 36% | [2]; [8] 43% | [2]; at 50.0 µM 63.9% | [3]; [7] 25% | [4]; [7] 24% | [4]; [8] 64% | [5]; [7] 28% | [6]; [7] 19%

Nc1ccc(C(=O)N/C(=C\C=C\c2ccco2)c2nc3c4c(ccc3[nH]2)C(=O)c2ccccc2C4=O)cc1
active: [1]; [8] 75% | [1]; at 50.0 µM 90.8% | [3]; at 50.0 µM 74.8% | [6]; at 50.0 µM 90.5%
inactive: [1]; [7] 23% | [2]; [7] 1% | [2]; [8] 28% | [2]; at 50.0 µM 62.1% | [3]; [7] 3% | [3]; [8] 35% | [4]; [7] 0% | [4]; [8] 9% | [4]; at 50.0 µM 44.7% | [5]; [7] 2% | [5]; [8] 22% | [5]; at 50.0 µM 31.9% | [6]; [7] 10% | [6]; [8] 12%

CCc1c(O)c(O)c(C(C)=O)c2c(O)c(-c3c(C)cc4c(CC)c(O)c(O)c(C(C)=O)c4c3O)c(C)cc12
active: [1]; [8] 96% | [1]; at 50.0 µM 94.2% | [2]; [8] 96% | [2]; at 50.0 µM 95.3% | [3]; [8] 96% | [3]; at 50.0 µM 95.2% | [4]; [8] 94% | [4]; at 50.0 µM 92.9% | [5]; [8] 97% | [5]; at 50.0 µM 95.7% | [6]; [8] 96% | [6]; at 50.0 µM 95.5%
inactive: [1]; [7] -13% | [2]; [7] 9% | [3]; [7] -10% | [4]; [7] -20% | [5]; [7] 11% | [6]; [7] 7%
